Reference: PubChem BioAssay (NCI)
This is part of a sample that, as a whole, favours compounds with a hit. Of some 79,000 tested, about 15% had one in any assay. No stated cut-off is given here; in the data, active means growth inhibition above about 70%; inactive means the rest.

Tests used:
[1] = NCI Yeast Anticancer Drug Screen. Data for the rad50 strain (AID 155);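 further: 0% = growth of vehicle-only cultures of the same strain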; conditions: S. cerevisiae rad50 strain growth inhibition; at 50.0 µM; active compounds read high
Summary of the method: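 Compounds were tested on a yeast strain with an engineered DNA damage repair alteration; the reported value is growth inhibition normalised to vehicle treatment.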

[2] = NCI Yeast Anticancer Drug Screen. Data for the mec2-1 strain (AID 157); conditions: S. cerevisiae mec2-1 strain, at 50.0 µM, active compounds read high
Summary of the method: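 mec2-1 yeast strain, carrying an alteration in DNA damage repair or cell cycle control, was exposed to compounds; growth inhibition was measured relative to vehicle-treated controls.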

[3] = NCI Yeast Anticancer Drug Screen. Data for the sgs1 mgt1 strain (AID 161);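 further: 0% = growth of cultures given vehicle only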; conditions: S. cerevisiae sgs1 mgt1 strain, at 50.0 µM, active compounds read high
Summary of the method: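 This yeast growth screen uses a strain with defined DNA-repair lesions; compound-treated growth is compared with vehicle-treated growth.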

[4] = NCI Yeast Anticancer Drug Screen. Data for the bub3 strain (AID 167); conditions: S. cerevisiae bub3 mutant strain, at 50.0 µM, active compounds read high
Summary of the method: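 Growth of a checkpoint-deficient yeast mutant is measured after compound exposure. Values represent inhibition relative to vehicle.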

[5] = NCI Yeast Anticancer Drug Screen. Data for the mlh1 rad18 strain (AID 175); conditions: S. cerevisiae mlh1 rad18 strain growth inhibition; at 50.0 µM; active compounds read high
Summary of the method: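 Growth inhibition of the yeast strain was measured after compound exposure and expressed relative to vehicle-treated controls. The strain carries defined defects in DNA damage repair.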

[6] = NCI Yeast Anticancer Drug Screen. Data for the cln2 rad14 strain (AID 165);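 further: 0% = growth equal to vehicle treated cultures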; conditions: S. cerevisiae cln2 rad14 strain, at 50.0 µM, active compounds read high
Summary of the method: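 Yeast carrying cln2 and rad14 alterations (cell cycle control and DNA damage repair) were exposed to compounds. Growth inhibition was measured against vehicle-treated controls.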

Measured: growth inhibition

CCOC(=O)c1cc(Cl)c(O)c(Cl)c1
inactive: [1] 4.5% | [2] -14% | [3] 1.4% | [4] 3.25% | [5] 13.9%

C=C1C(=O)C2CCC1C2 (configuration not stated)
inactive: [1] 32.4% | [2] -24.6% | [3] 23.8% | [4] 7.8% | [5] 8.25%

Cc1cc(=O)n(Nc2ccccc2)c(O)c1C#N
inactive: [1] 3.45% | [2] -19% | [3] 0.3% | [4] 5.6% | [5] 3.15%

CC(C)NC(=O)OCc1c(COC(=O)NC(C)C)c(-c2ccc(Cl)cc2)n2c1CCC2
inactive: [1] -29.6% | [2] -23.7% | [3] -26.1% | [4] -6.75% | [5] -24.4%

CN(C)c1ccc(/C=C/C(=O)c2ccc(NC(N)=O)cc2)cc1
inactive: [1] -8.35% | [2] 1.9% | [3] -4.5% | [4] -18% | [5] -8%

Cc1ccc(C2CCCCC2)cc1Br
inactive: [1] 5.7% | [2] 4.25% | [3] 4.4% | [4] 9.45% | [5] 28.3%

Nc1ccc2ccccc2c1-c1c(N)ccc2ccccc12
inactive: [1] 14.8% | [2] 2.45% | [3] -2.05% | [4] 0.75% | [5] -2.65%

Cc1ccc(S(=O)(=O)NC(=O)NCCSSCCNC(=O)NS(=O)(=O)c2ccc(C)cc2)cc1
inactive: [1] 10.6% | [2] -7.35% | [3] 12.6% | [6] -1% | [5] 7.95%

CCOC(=O)C(=O)CC(=O)c1ccccc1
inactive: [1] 8.65% | [2] 8.05% | [3] -5.75% | [6] -26.4% | [5] 11.7%

CCOc1ccncc1[N+](=O)[O-]
inactive: [1] 5.5% | [2] 13.1% | [3] 3.25% | [4] 10.1% | [5] 5%

Clc1ccc(/C=C/c2ccccn2)cc1
inactive: [1] 21.1% | [2] 2.05% | [3] 9.3% | [4] 7.5% | [5] 28.4%

O=C(O)CSCC(=O)Nc1cc(C(F)(F)F)ccc1Cl
inactive: [1] -28.1% | [2] -36.6% | [3] -25.8% | [4] -11.3% | [5] -11.2%

CC(=O)C1C(=O)C(=O)N(c2cccc([N+](=O)[O-])c2)C1=O (configuration not stated)
inactive: [1] -40% | [2] -23.9% | [3] -8.75% | [4] -23.4% | [5] -54.3%

CCOC(C=O)OCC
inactive: [1] 0.6% | [2] 6% | [6] -9% | [4] -4.3% | [5] -10.9%

COc1ccc(NNS(=O)(=O)O)cc1
inactive: [1] 1.45% | [3] 21.7% | [6] -10.8% | [4] -1.65% | [5] 4%

CN(C)c1ccc(O)c2c1CC1CC3C(N(C)C)C(=O)C(C(N)=O)=C(O)C3(O)C(=O)C1=C2O (configuration not stated)
inactive: [1] 60.8% | [2] 29.7% | [6] 18.4% | [4] 3.6% | [5] 32.9%

Cc1c(-c2ccc(C3CCCCC3)cc2)nc2ccc(F)cc2c1C(=O)O
inactive: [1] 15.3% | [2] 8.15% | [6] 5.3% | [4] 1.8% | [5] -15.2%

Nc1cccc2cccc(O)c12
inactive: [1] 40.1% | [2] 18.7% | [6] -10.8% | [4] 41.4% | [5] 43.5%

O=C(N/N=C\c1ccc(Cl)cc1Cl)c1ccncc1
inactive: [1] 1% | [2] 6.85% | [6] 19.2% | [4] -7%

Nc1ccccc1SC1CC(=O)N(c2ccc(Cl)c(Cl)c2)C1=O (configuration not stated)
inactive: [1] -2.05% | [2] -21.6% | [6] -15.9% | [4] 1.15% | [5] -5.4%

Nc1cc(N)ncn1
inactive: [1] -1.3% | [2] -18.9% | [6] 22.5% | [5] 26.7%

CC(C)c1ccccc1NC(=O)N1CCC(C(C)C)CC1
inactive: [1] -20.8% | [2] -42.6% | [6] -22.6% | [4] -7% | [5] -12.7%

Cc1ccc(NC(=S)N2CCOCC2)cc1C
inactive: [1] 0.55% | [3] 29.6% | [6] 8.35% | [4] 4.2% | [5] -1.55%

CC(=O)Nc1ccc(C(=O)c2ccc(S(=O)(=O)Nc3ccccc3)cc2)cc1
inactive: [1] 6.5% | [2] -9.15% | [6] 16.9% | [4] 6.05% | [5] -14.4%

CCN(C(=O)Nc1ccccc1Cl)c1ccccc1
inactive: [1] 8.75% | [2] 13.1% | [6] 2.95% | [4] 7.8% | [5] 11.6%

Cc1cccc(-[n+]2noc(N)n2)c1
inactive: [1] 29.1% | [2] 22.2% | [6] -3.35% | [4] 1.95% | [5] 40.6%

CCCCCCCCCCCCCCCCCCSC(=N)N
inactive: [1] 45.9% | [2] -16.7% | [6] -116% | [4] 29.3% | [5] 27.9%

O=C(O)C1CCCN1C(=O)OCc1ccccc1 (configuration not stated)
inactive: [1] -23.4% | [2] -47.6% | [6] -2.45% | [4] -22.9% | [5] -8.9%

O=C(O)c1cc(I)ccc1O
inactive: [1] -6.65% | [2] -0.3% | [6] -33.8% | [4] -12.7%

CSCC[C@@H]1C(=O)N(C)[C@H](C(C)(C)C)N1C(=O)c1ccccc1
inactive: [1] -0.9% | [2] -12.4% | [6] 0.6% | [4] 44.7% | [5] -13.4%

CCCCCC/C=C\CCCCCCCCCc1cc(O)cc(OC)c1O
inactive: [1] -8.55% | [2] 4.45% | [6] -9.8% | [4] -33.2% | [5] 13.2%

NC(=O)N1CCOCC1
inactive: [1] 15.2% | [2] -7.9% | [6] -27.4% | [4] -14.3% | [5] 17.9%

COc1nc2ccccc2s1
inactive: [1] 18.6% | [2] -15.2% | [6] 10.9% | [4] 1.5% | [5] 22.4%

CC(=O)C1C(=O)C(=O)N(c2ccc(Cl)c(Cl)c2)C1=O (configuration not stated)
inactive: [1] -22.1% | [2] -21% | [6] -14.4% | [4] -9.5%

Cc1cc(C)cc(OCC(=O)O)c1
inactive: [1] 16.6% | [2] 10.2% | [3] -10.6% | [5] 3.4%

CCCC(=O)c1cccs1
inactive: [1] 3.25% | [2] 9.85% | [6] -11.3% | [4] -4.1% | [5] 11.9%

C/C(Cc1ccccc1)=N\O
inactive: [1] 3.75% | [2] 3.1% | [6] 19.8% | [4] -7.95% | [5] 7.25%

O=S(Cc1ccccc1)/C(=C/NC(=S)Nc1cc(Cl)ccc1Cl)c1ccccc1 (configuration not stated)
inactive: [1] 3.6% | [3] 14.4% | [6] 5.6% | [4] 5.35%

Cc1cc(Cl)cc(Cc2cc(Cl)cc(C)c2O)c1O
inactive: [1] 50.1% | [2] 24.1% | [6] 29% | [4] 22.1%

CCc1ccccc1C(=O)N(CC)CC
inactive: [1] -14.8% | [2] 18.4% | [4] -16.1% | [5] -6.65%

CCCOCc1cn[nH]n1
inactive: [1] -9.7% | [2] 5.25% | [6] -8.85%

O=C(OCC1CCCO1)c1ccc([N+](=O)[O-])cc1 (configuration not stated)
inactive: [1] 2.05% | [3] 12.9% | [6] 9.7% | [4] 30.9% | [5] 12.3%

O=S(=O)(O)C(C(I)I)S(=O)(=O)O
inactive: [1] -0.15% | [2] -19.8% | [6] -34.5% | [4] -6.85% | [5] -7.6%

O=S(=O)(O)c1cccnc1
inactive: [1] 12.4% | [2] 6% | [6] -11.6% | [4] -2.25% | [5] 15.8%

CN(C)CCOC(=O)Nc1ccc(Cc2ccc(NC(=O)OCCN(C)C)cc2)cc1
inactive: [1] -2.1% | [2] -25.2% | [6] 8.25% | [4] 8.7% | [5] 8.3%

CC12CCC3c4ccc(O)cc4CCC3C1CCC2=O (configuration not stated)
inactive: [1] 26.2% | [2] -11.8% | [6] 12.7% | [4] 18.5% | [5] 3.45%

OCCc1ccc(Cl)cc1
inactive: [1] 10.8% | [3] 9.7% | [6] 15.3% | [4] -1.3% | [5] 7.9%

CCNc1ncnc2[nH]ncc12
inactive: [1] -8.2% | [2] -6.45% | [6] -13.8% | [4] 3.9% | [5] -5.3%

NC(CO)(CO)c1ccccc1
inactive: [1] 34.4% | [2] 13.1% | [6] 20% | [4] 17.5% | [5] 29.9%

C=CCC(OC(C)=O)c1ccc(OC)c(OC)c1 (configuration not stated)
inactive: [1] 11.3% | [2] 1.35% | [6] -13.9% | [4] 8.7% | [5] 9.5%

Nc1ccc2c(c1)Cc1cc(N)c(N)cc1-2
inactive: [2] -7.75%

CC(=O)CSc1ncnc2nc[nH]c12
inactive: [2] 2.8%
